Pol iota inh: DNA polymerase iota (human) inhibition. Q9UNA4. Pol iota fluorescent replication assay, 10 min. Potency, µM (titrated, usually from 115 µM), without a hit: at the highest dose activity, negative = inhibition, actives largely listed as inhibitors. actives 1% (n = 390,000); note: potency is the fitted concentration of half-maximal effect
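Pol iota at 10 nM preincubated 15 min with compounds at room temperature; reaction started with fluorescent substrate, 50 nM final. Fluorescence read kinetically at 0 and 10 min; buffer-only wells as negative control.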
L3MBTL1 block: L3MBTL1 (human) inhibition; Q9Y468; actives 0.66% (n = 230,000); Potency, µM (series often up to 57.1 µM), inactives show top-dose activity, negative = inhibition, most hits filed as inhibitors; AlphaScreen L3MBTL1–H3K9me1 peptide binding; note: potency is the fitted concentration of half-maximal effect; % is set by controls: 0 for no effect and ±100 for the full control effect; nearly all actives have a fitted effect of over 60% in size
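AlphaScreen proximity signal between nickel-chelate acceptor and streptavidin donor beads (final 10 ug/mL) reports binding of 50 nM L3MBTL1 to 75 nM biotin-H3 K9me1 peptide; complex incubated with compounds 30 min at room temperature; cefsulodin titration as control.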
Pol eta inh-1: inhibitors of human DNA polymerase eta; recombinant Pol eta, fluorescent DNA replication assay; AID 588591; actives 1.2% (n = 390,000); Potency, µM (top dose mostly 114 µM), for the others: at the highest dose activity change, negative = inhibition, most hits filed as inhibitors; note: potency is the fitted concentration of half-maximal effect; % is set by controls: 0 for no effect and ±100 for the full control effect
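Pol eta (10 nM) was preincubated with compounds for 15 min at room temperature, after which fluorescent replication substrate (50 nM final) was added to start the reaction. Fluorescence was read kinetically at 0 and 10 min.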
Pol beta inh: DNA polymerase beta (human) inhibition; P06746; Pol beta primer extension/strand displacement, fluorescence kinetic; AID 485314; actives 1.3% (n = 340,000); Potency, µM (titrated, usually from 114 µM), inactives show at the top dose activity change, negative = inhibition, usual class: inhibitors; note: potency is the fitted concentration of half-maximal effect; % is set by controls: 0 for no effect and ±100 for the full control effect
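Human Pol beta at 10 nM; strand-displacement substrate 50 nM final. Compound exposure 15 min at room temperature before start, reaction 10 min at room temperature.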
Pol kappa inh-1: blocks human DNA polymerase kappa activity; actives 0.53% (n = 400,000); Potency, µM (top dose mostly 107 µM), inactives show at the highest dose activity, negative = inhibition, usual class: inhibitors; Q9UBT6; purified Pol kappa, fluorescent DNA synthesis assay, 10 min; AID 588579; note: potency is the fitted concentration of half-maximal effect; % is set by controls: 0 for no effect and ±100 for the full control effect
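Kinetic fluorescence screen: compound preincubated 15 min RT with 10 nM enzyme; 50 nM substrate (final) initiates; reads at 0/10 min.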
GALK confirm: galactokinase (human) inhibition, confirmation | shares compounds with Pol eta inh-1 | purified GALK, Kinase-Glo ATP depletion luminescence | Potency, µM (titrated, usually from 115 µM), for the others: at the top dose activity, negative = inhibition, usual class: inhibitors | actives 70% (n = 150)
GALK redox cs: redox cycling activity in phenol red-HRP assay | actives 40% (n = 150) | Phenol red-HRP H2O2 redox cycling, absorbance 600 nm | shares compounds with Pol eta inh-1 | Potency, µM (highest dose often 115 µM), for the others: at the top dose activity change, negative = H2O2 signal, actives largely listed as inhibitors
HEK293 viability: counter-screen for GALK inhibitors: HEK293 cell cytotoxicity. shares compounds with Pol eta inh-1. HEK-293 viability, ATP luminescence (CellTiter-Glo), 24/48 h. Potency, µM (series often up to 46.1 µM), for the others: top-dose activity change, negative = cytotoxicity, actives largely listed as inhibitors. actives 10% (n = 170); note: potency is the fitted concentration of half-maximal effect; % is set by controls: 0 for no effect and ±100 for the full control effect
Pol kappa inh-2: confirmation of human DNA polymerase kappa inhibitors; purified Pol-kappa, fluorescent strand-displacement substrate; actives 76% (n = 920); shares compounds with Pol eta inh-1; Potency, µM, usual class: inhibitors; note: potency is the fitted concentration of half-maximal effect
Pol eta inh-2: Pol eta (human) inhibition, cherry-pick confirmation; shares compounds with Pol eta inh-1; Pol eta primer extension, TAMRA/BHQ fluorescence, 10 min; Potency, µM, usual class: inhibitors; actives 64% (n = 2,600); AID 720502; note: potency is the fitted concentration of half-maximal effect
An asterisk follows results filed as active; ? = inconclusive; / = not tested or not shown; [ ] = dose if it differs, or a comment. Compounds with a hit are over-represented: about 2.4% of the library has one in this group of screens. Calls come from the whole dose curve; as a rule, active = well fitted curve in the direction sought with a large enough effect; inconclusive = small, poorly fitted or top-dose-only effect, or another doubt; inactive = no such curve, though single readings can be large; an effect the other way counts as inactive or inconclusive.

SMILES	Pol iota inh	L3MBTL1 block	Pol eta inh-1	Pol beta inh	Pol kappa inh-1	Pol eta inh-2	others
O=C(N/N=C/c1ccc(O)c(O)c1)c1ccc(-n2cnnn2)cc1	45µM*	?	22µM*	/	79µM*	?
COc1ccc(Cl)cc1NC(=O)Cn1nc(Cc2ccncc2)c2ccccc2c1=O	38%	/	-22%	16%	-4%	/
Cc1c(Cl)cnc(NC(=O)COC(=O)CNC(=O)c2ccccc2)c1Cl	-16%	-15%	50µM*	/	-31%	?	Pol kappa inh-2=?
Cc1ccc(NC(=O)c2cccc(C(=O)Nc3ccc(C)cc3C(=O)O)c2)c(C(=O)O)c1	-20%	/	?	-12%	-37%	?	Pol kappa inh-2=15*
Cc1ccc(C(c2ccc(C)o2)c2cccc([N+](=O)[O-])c2O)o1	?	-24%	18µM*	?	?	85*
COc1cccc2c1cc1c(=O)n(CC(=O)O)nc(C)n12	18%	/	-11%	2%	3%	/
C=CCn1c(SCC(=O)N2c3ccccc3Sc3ccccc32)nnc1-c1ccco1	52%	-22%	-20%	-21%	-3%	/
COC(=O)c1scc(-c2ccc(C)cc2)c1S(=O)(=O)Nc1cc(Cl)ccc1C	-16%	/	-16%	?	-19%	/
O=C(O)c1cccc(N2C(=O)C=CC2=O)c1	/	/	20µM*	/	/	54*
COc1ccc(/C=C2\SC(=O)N(CC(=O)Nc3ccc(O)cc3)C2=O)cc1OC	?	/	-10%	29%	2%	/
N#Cc1cc(C(=O)c2ccccc2O)cn(-c2nccs2)c1=O	-16%	-12%	16µM*	20µM*	-29%	67*
Cc1nnc(NS(=O)(=O)c2ccc(N=Nc3ccc(N)nc3N)cc2)s1	16µM*	/	20µM*	/	79µM*	48*
Cc1ccccc1-c1n[nH]c(=S)n1/N=C/C=C/c1ccco1	7.9µM*	?	22µM*	-71%	18µM*	76*
CCOC(=O)C1=C(C)OC2(O)c3ccccc3C(=O)C12O (configuration not stated)	1.6µM*	?	40µM*	-29%	-5%	/	GALK confirm=27µM*;GALK redox cs=19µM*;HEK293 viability=9%
Cc1nnc(SCC2=C(C(=O)O)N3C(=O)C(NC(=O)c4cccc(F)c4F)C3SC2)s1 (configuration not stated)	16µM*	/	32µM*	2%	?	27*
CC(C)N1C(=O)S/C(=C\c2ccc(-c3ccc(Cl)c(C(=O)O)c3)o2)C1=O	?	?	8.9µM*	0%	50µM*	27*
Cc1ccc(C(=O)Nc2c(C)nc3ccccn3c2=O)cc1C	1%	/	-2%	-24%	-6%[60.1 µM]	/
CCC(=O)N1CCc2cc(CNC(=O)Nc3cc(C)ccc3C)ccc21	-1%	/	-7%	3%	-13%[60.1 µM]	/
